According to PubChem BioAssay (Tox21):
Results filed as inconclusive are left out. Activity calls are given as the source filed them. Calls come from the whole dose curve; as a rule, active = well fitted curve in the direction sought with a large enough effect in the repeat runs; inconclusive = weak or mixed curves; inactive = no such curve, though single readings can be large; an effect the other way counts as inactive or inconclusive.

How the values were obtained:
[1] = A CellTox Green Cytotoxicity Assay to monitor cytotoxicity in HEK293 cells - 40 hour (AID 1224871); note: nearly all actives have a fitted effect of over 45% in size
In short: (§1)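 Dead-cell fluorescence measured kinetically: asymmetric cyanine dye, HEK293, 600 cells/well, 5 h settle, 23 nL cpd/DMSO, 37 C, reads 0–40 h every 8 h.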

[2] = qHTS RealTime-Glo MT Cell Viability Assay in HepG2 cells - 8 hour (AID 1224873); note: nearly all actives have a fitted effect of over 55% in size
In short: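 Real-time viability: cells seeded at 600 per well together with NanoLuc and cell-permeant prosubstrate, compounds added after 5 h incubation. Luminescence tracked at 0, 8, 16, 24, 32 and 40 h of exposure.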

[3] = qHTS RealTime-Glo MT Cell Viability Assay in HEK293 cells - 40 hour (AID 1224874); conditions: RealTime-Glo luminescence; max response: stronger effect = lower value; note: nearly all actives have a fitted effect of over 50% in size; note: potency is the fitted concentration of half-maximal effect
In short: (§2)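 600 HEK293 cells per well, dispensed already mixed with RealTime-Glo MT reagents. Compound dosing came 5 h later. The same wells were read for luminescence at 0, 8, 16, 24, 32 and 40 h of exposure at 37 C.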

[4] = A CellTox Green Cytotoxicity Assay to monitor cytotoxicity in HEK293 cells - 24 hour (AID 1224875); note: series mostly up to about 77 µM; nearly all actives have a fitted effect of over 45% in size
In short: as §1

[5] = A CellTox Green Cytotoxicity Assay to monitor cytotoxicity in HepG2 cells - 16 hour (AID 1224876); note: nearly all actives have a fitted effect of over 45% in size
In short: (§3)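 First, HepG2 cells (600/well) mixed with reagent were plated; second, after 5 h at 37 C they received compounds via pintool; third, fluorescence was measured at 0 h through 40 h at 8 h intervals.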

[6] = qHTS RealTime-Glo MT Cell Viability Assay in HepG2 cells - 32 hour (AID 1224877); note: nearly all actives have a fitted effect of over 55% in size
In short: (§4)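 Compound treatment began 5 h after plating HepG2 cells (600/well) with NanoLuc luciferase and prosubstrate. Plates stayed at 37 C for 40 h; luminescence was captured at six time points, 0 h through 40 h.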

[7] = A CellTox Green Cytotoxicity Assay to monitor cytotoxicity in HepG2 cells - 24 hour (AID 1224878); note: nearly all actives have a fitted effect of over 45% in size
In short: as §3

[8] = qHTS RealTime-Glo MT Cell Viability Assay in HEK293 cells - 0 hour (AID 1224880); note: nearly all actives have a fitted effect of over 45% in size; note: potency is the fitted concentration of half-maximal effect
In short: as §2

[9] = A CellTox Green Cytotoxicity Assay to monitor cytotoxicity in HEK293 cells - 32 hour (AID 1224881); note: nearly all actives have a fitted effect of over 40% in size
In short: as §1

[10] = A CellTox Green Cytotoxicity Assay to monitor cytotoxicity in HepG2 cells - 0 hour (AID 1224882); note: nearly all actives have a fitted effect of over 35% in size
In short: as §3

[11] = A CellTox Green Cytotoxicity Assay to monitor cytotoxicity in HepG2 cells - 32 hour (AID 1224883); note: nearly all actives have a fitted effect of over 50% in size
In short: as §3

[12] = A CellTox Green Cytotoxicity Assay to monitor cytotoxicity in HEK293 cells - 8 hour (AID 1224884); note: nearly all actives have a fitted effect of over 35% in size
In short: as §1

[13] = qHTS RealTime-Glo MT Cell Viability Assay in HepG2 cells - 16 hour (AID 1224885); note: nearly all actives have a fitted effect of over 50% in size
In short: as §4

[14] = qHTS RealTime-Glo MT Cell Viability Assay in HepG2 cells - 0 hour (AID 1224889); note: nearly all actives have a fitted effect of over 50% in size; note: potency is the fitted concentration of half-maximal effect
In short: as §4

[15] = A CellTox Green Cytotoxicity Assay to monitor cytotoxicity in HepG2 cells - 8 hour (AID 1224890); note: nearly all actives have a fitted effect of over 45% in size
In short: as §3

[16] = A CellTox Green Cytotoxicity Assay to monitor cytotoxicity in HepG2 cells - 40 hour (AID 1224879); note: nearly all actives have a fitted effect of over 40% in size
In short: as §3

[17] = A CellTox Green Cytotoxicity Assay to monitor cytotoxicity in HEK293 cells - 16 hour (AID 1224888); note: nearly all actives have a fitted effect of over 35% in size
In short: as §1

[18] = qHTS RealTime-Glo MT Cell Viability Assay in HEK293 cells - 16 hour (AID 1224872); note: nearly all actives have a fitted effect of over 50% in size; note: potency is the fitted concentration of half-maximal effect
In short: (§5)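 Quantitative high-throughput screen of the Tox21 10K library in HEK293: cells and RealTime-Glo reagents plated together, compound added at 5 h, luminescence monitored through 40 h at 37 C.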

[19] = qHTS RealTime-Glo MT Cell Viability Assay in HEK293 cells - 8 hour (AID 1224887); note: nearly all actives have a fitted effect of over 50% in size; note: potency is the fitted concentration of half-maximal effect
In short: as §2

[20] = qHTS RealTime-Glo MT Cell Viability Assay in HEK293 cells - 24 hour (AID 1224886); note: nearly all actives have a fitted effect of over 50% in size; note: potency is the fitted concentration of half-maximal effect
In short: as §5
% is set by controls: 0 for no effect and ±100 for the full control effect.

CCCCCCOc1ccccc1C(N)=O
inactive: Potency [1] | outcome [2] | outcome [4] | outcome [5] | outcome [6] | outcome [7] | Potency [8] | Potency [9] | outcome [10] | Potency [11] | Potency [12] | outcome [13] | Potency [14] | outcome [15]
active: Potency [3] 10.7 µM

COCCOC(=O)C1=C(C)NC(C)=C(C(=O)OC(C)C)C1c1cccc([N+](=O)[O-])c1 (centres undefined)
inactive: Potency [1] | outcome [4] | outcome [5] | outcome [7] | Potency [16] | Potency [9] | outcome [10] | Potency [11] | Potency [12] | outcome [17] | outcome [15]
active: Potency [8] 2.39 µM | Potency [14] 0.601 µM

CCCCCCCCSCC
inactive: Potency [1] | Potency [18] | outcome [2] | max response [3] 7.92% | outcome [5] | outcome [6] | outcome [7] | Potency [16] | Potency [8] | Potency [9] | outcome [10] | Potency [11] | Potency [12] | outcome [13] | Potency [19] | outcome [17] | Potency [14] | outcome [15]

CC(S)C(=O)NCC(=O)O (centres undefined)
inactive: Potency [18] | outcome [2] | max response [3] 11.2% | outcome [5] | outcome [6] | outcome [7] | Potency [16] | Potency [8] | outcome [10] | Potency [11] | outcome [13] | Potency [20] | Potency [19] | Potency [14] | outcome [15]

O=C1CCCC(=O)O1
inactive: Potency [1] | Potency [18] | outcome [2] | max response [3] 15.9% | outcome [4] | outcome [5] | outcome [7] | Potency [16] | Potency [8] | Potency [9] | Potency [11] | Potency [12] | outcome [13] | Potency [20] | Potency [19] | outcome [17] | Potency [14] | outcome [15]

O=C1c2ccccc2C(=O)c2cc(S(=O)(=O)O)ccc21
inactive: Potency [1] | outcome [2] | outcome [4] | outcome [5] | outcome [6] | outcome [7] | Potency [16] | Potency [8] | Potency [9] | outcome [10] | Potency [11] | Potency [12] | outcome [13] | outcome [17] | Potency [14] | outcome [15]

CC1=CCC(C(C)C)=CC1
inactive: Potency [1] | Potency [18] | outcome [2] | max response [3] -3.87% | outcome [4] | outcome [5] | outcome [7] | Potency [16] | Potency [8] | Potency [9] | outcome [10] | Potency [11] | Potency [20] | Potency [19] | outcome [17] | Potency [14] | outcome [15]

CCO[Si](CCCS)(OCC)OCC
inactive: Potency [1] | outcome [2] | max response [3] 16.1% | outcome [4] | outcome [5] | outcome [6] | outcome [7] | Potency [16] | Potency [8] | Potency [9] | Potency [11] | outcome [13] | Potency [14] | outcome [15]

CC(=O)NCc1c(I)c(NC(C)=O)c(I)c(C(=O)O)c1I
inactive: Potency [1] | Potency [18] | outcome [2] | max response [3] 3.65% | outcome [4] | outcome [6] | Potency [8] | Potency [9] | Potency [12] | outcome [13] | Potency [20] | Potency [19] | outcome [17] | Potency [14]

CCN(CC)CC(=O)Nc1c(C)cccc1C
inactive: Potency [1] | outcome [2] | outcome [4] | outcome [5] | outcome [6] | outcome [7] | Potency [16] | Potency [9] | outcome [10] | Potency [11] | Potency [12] | outcome [13] | outcome [17] | Potency [14] | outcome [15]
active: Potency [18] 10.7 µM | Potency [20] 9.52 µM | Potency [19] 10.7 µM

CC1COc2ccccc2N1 (centres undefined)
inactive: Potency [1] | Potency [18] | outcome [2] | outcome [4] | outcome [5] | outcome [6] | outcome [7] | Potency [16] | Potency [8] | Potency [9] | Potency [11] | Potency [12] | outcome [13] | Potency [19] | outcome [17] | Potency [14] | outcome [15]

CC(COC(C)(C)C)OCCCO (centres undefined)
inactive: Potency [1] | Potency [18] | outcome [2] | outcome [4] | outcome [5] | outcome [6] | outcome [7] | Potency [16] | Potency [8] | Potency [9] | outcome [10] | Potency [11] | Potency [12] | outcome [13] | Potency [20] | Potency [19] | outcome [17] | Potency [14] | outcome [15]
